PubChem BioAssay (NCI)
About 83,000 compounds went through this panel and 20% of them were active in at least one assay; those are over-represented in the sample as a whole.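 Plates (96-well) were seeded with cells, treated with compound at one concentration, and incubated for 48 hours before percent growth was determined.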 Active and inactive are the calls of the source. How the source made its calls: active means growth percent below 10; inactive means the rest.

Key:
Experiment in all cases: NCI-60 one-dose screen, 48 h (100 = growth as untreated, 0 = no growth, -100 = all killed)
Settings in all cases: 10 µM
SN12C renal = system: SN12C renal
UO-31 renal = system: UO-31 renal
TK-10 renal = system: TK-10 renal
ACHN renal = system: ACHN renal
CAKI-1 renal = system: CAKI-1 renal
A498 renal = system: A498 renal
CCRF-CEM leukemia = system: CCRF-CEM leukemia
MOLT-4 leukemia = system: MOLT-4 leukemia
SR leukemia = system: SR leukemia
RPMI-8226 leukemia = system: RPMI-8226 leukemia
OVCAR-8 ovarian = system: OVCAR-8 ovarian
OVCAR-5 ovarian = system: OVCAR-5 ovarian
OVCAR-4 ovarian = system: OVCAR-4 ovarian
SK-OV-3 ovarian = system: SK-OV-3 ovarian
IGROV1 ovarian = system: IGROV1 ovarian
OVCAR-3 ovarian = system: OVCAR-3 ovarian
HS 578T breast = system: HS 578T breast
NCI/ADR-RES ovarian = system: NCI/ADR-RES ovarian
T-47D breast = system: T-47D breast
EKVX NSCLC = system: EKVX NSCLC

Measured: growth

Nc1c(C(=O)Nc2ccccc2)sc2nc3c(cc12)C(O)CCC3 (configuration not stated)
inactive: SN12C renal 39.6% | UO-31 renal 49.4% | TK-10 renal 69.8% | ACHN renal 48.2% | CAKI-1 renal 41.4% | CCRF-CEM leukemia 14.2% | MOLT-4 leukemia 11.9% | RPMI-8226 leukemia 11.6% | OVCAR-8 ovarian 31% | OVCAR-5 ovarian 57.1% | OVCAR-4 ovarian 61.3% | SK-OV-3 ovarian 18.7% | IGROV1 ovarian 29.4% | HS 578T breast 39.6% | NCI/ADR-RES ovarian 11.6% | T-47D breast 53.9%
active: A498 renal -10.1% | SR leukemia 7.36% | OVCAR-3 ovarian -19.1%

COc1ccc2c(c1)[n+]([O-])c(C#N)c(NC(=O)c1ccco1)[n+]2[O-]
inactive: EKVX NSCLC 119% | SN12C renal 110% | TK-10 renal 112% | ACHN renal 95.1% | CAKI-1 renal 96.5% | CCRF-CEM leukemia 220% | MOLT-4 leukemia 93.3% | SR leukemia 87.4% | OVCAR-8 ovarian 65.3% | OVCAR-5 ovarian 111% | OVCAR-4 ovarian 93.8% | SK-OV-3 ovarian 91.2% | IGROV1 ovarian 118% | OVCAR-3 ovarian 113% | NCI/ADR-RES ovarian 111% | T-47D breast 91.5%

N=C(N)c1ccc(-c2ccc(-c3cccs3)s2)cc1
inactive: SN12C renal 85.9% | UO-31 renal 17.1% | TK-10 renal 67.8% | ACHN renal 85.8% | CAKI-1 renal 85.2% | OVCAR-5 ovarian 67% | SK-OV-3 ovarian 65.9% | IGROV1 ovarian 94.9% | OVCAR-3 ovarian 36.7% | HS 578T breast 104% | NCI/ADR-RES ovarian 56.1% | T-47D breast 55.1%
active: A498 renal -25.9% | CCRF-CEM leukemia -36.1% | MOLT-4 leukemia -48.6% | SR leukemia -35.6% | RPMI-8226 leukemia -30.9% | OVCAR-8 ovarian -14% | OVCAR-4 ovarian -19.8%

ClC(Cl)(Cl)c1nc2nccnc2[nH]1
inactive: SN12C renal 98% | UO-31 renal 80.4% | TK-10 renal 119% | ACHN renal 103% | CAKI-1 renal 87.2% | A498 renal 107% | CCRF-CEM leukemia 96.7% | MOLT-4 leukemia 104% | SR leukemia 102% | RPMI-8226 leukemia 98.8% | OVCAR-8 ovarian 107% | OVCAR-5 ovarian 104% | OVCAR-4 ovarian 97.3% | SK-OV-3 ovarian 102% | IGROV1 ovarian 103% | OVCAR-3 ovarian 118% | HS 578T breast 99.2% | NCI/ADR-RES ovarian 109%

O=C(O)CC(Cl)C(Cl)CC(=O)O (configuration not stated)
inactive: SN12C renal 102% | UO-31 renal 81.1% | TK-10 renal 95.7% | ACHN renal 103% | CAKI-1 renal 91.6% | A498 renal 105% | CCRF-CEM leukemia 89.9% | MOLT-4 leukemia 97.1% | RPMI-8226 leukemia 99.2% | OVCAR-8 ovarian 102% | OVCAR-5 ovarian 106% | OVCAR-4 ovarian 104% | SK-OV-3 ovarian 98.1% | IGROV1 ovarian 106% | OVCAR-3 ovarian 106% | HS 578T breast 115% | NCI/ADR-RES ovarian 102%
active: SR leukemia 0.349%

Cn1c(C(N)=O)cc2c1-c1nc(Nc3ccccc3)ncc1CCC2
active: A498 renal -43.8%
inactive: SN12C renal 28% | UO-31 renal 12.5% | TK-10 renal 23.7% | ACHN renal 25.6% | CAKI-1 renal 23.5% | CCRF-CEM leukemia 43.5% | MOLT-4 leukemia 42.3% | SR leukemia 17.3% | RPMI-8226 leukemia 53.2% | OVCAR-8 ovarian 51% | OVCAR-5 ovarian 36.4% | OVCAR-4 ovarian 33.1% | SK-OV-3 ovarian 40.2% | IGROV1 ovarian 25.5% | OVCAR-3 ovarian 63.5% | HS 578T breast 17.3% | NCI/ADR-RES ovarian 66.3% | T-47D breast 65.1%

Cn1c(N)c(N=Nc2ccc(S(=O)(=O)Nc3nccs3)cc2)c(=O)n(C)c1=O
inactive: SN12C renal 97% | UO-31 renal 68.6% | TK-10 renal 98.7% | ACHN renal 102% | CAKI-1 renal 95.4% | A498 renal 96.9% | CCRF-CEM leukemia 95.8% | MOLT-4 leukemia 92.6% | SR leukemia 95.2% | RPMI-8226 leukemia 100% | OVCAR-8 ovarian 100% | OVCAR-5 ovarian 115% | OVCAR-4 ovarian 106% | SK-OV-3 ovarian 103% | IGROV1 ovarian 91.2% | OVCAR-3 ovarian 103% | HS 578T breast 106% | NCI/ADR-RES ovarian 96%

Cc1cccc2c1O/C(=C\c1ccc([N+](=O)[O-])o1)C2=O
active: SN12C renal -17.5% | UO-31 renal -62.6% | TK-10 renal -88.2% | ACHN renal -81.9% | CAKI-1 renal -3% | CCRF-CEM leukemia -26.4% | MOLT-4 leukemia -14.7% | SR leukemia 2.46% | RPMI-8226 leukemia -34.7% | OVCAR-8 ovarian -7.67% | OVCAR-5 ovarian -20.8% | OVCAR-4 ovarian -82.4% | IGROV1 ovarian -34.7% | OVCAR-3 ovarian -85.7% | HS 578T breast -23.2% | T-47D breast -26%
inactive: A498 renal 49% | SK-OV-3 ovarian 45.1% | NCI/ADR-RES ovarian 10.5%

Cc1ccc(C(=O)N2C/C(=C/c3ccc(F)cc3)C(=O)/C(=C/c3ccc(F)cc3)C2)cc1
active: RPMI-8226 leukemia -18%
inactive: SN12C renal 92.4% | UO-31 renal 64.3% | TK-10 renal 102% | ACHN renal 103% | CAKI-1 renal 81.3% | A498 renal 93.5% | CCRF-CEM leukemia 63.1% | MOLT-4 leukemia 71.6% | SR leukemia 20.4% | OVCAR-8 ovarian 91.4% | OVCAR-5 ovarian 110% | OVCAR-4 ovarian 87.7% | SK-OV-3 ovarian 92.5% | IGROV1 ovarian 102% | OVCAR-3 ovarian 101% | HS 578T breast 107% | NCI/ADR-RES ovarian 82% | T-47D breast 81.9%

CCCCCCN1C(=O)C2=C(c3ccc(Cl)cc3)Nc3c(c(C)nn3-c3ccccc3)C2c2ccccc21 (configuration not stated)
inactive: SN12C renal 91.2% | UO-31 renal 79.2% | TK-10 renal 107% | ACHN renal 97.1% | CAKI-1 renal 74.5% | A498 renal 87.5% | CCRF-CEM leukemia 85.8% | MOLT-4 leukemia 73.4% | SR leukemia 76.3% | RPMI-8226 leukemia 81.2% | OVCAR-8 ovarian 92.5% | OVCAR-5 ovarian 100% | OVCAR-4 ovarian 90.5% | SK-OV-3 ovarian 95.9% | IGROV1 ovarian 100% | OVCAR-3 ovarian 92.7% | HS 578T breast 118% | NCI/ADR-RES ovarian 97.8% | T-47D breast 84.5%

COc1cc2c(cc1OCCCCCCN1CCN(CC(=O)Nc3ccc(Cl)cc3C(=O)c3ccccc3Cl)CC1)N=CC1CCCN1C2=O (configuration not stated)
active: EKVX NSCLC -93.2% | SN12C renal -90.2% | TK-10 renal -98.8% | ACHN renal -100% | CAKI-1 renal -98.8% | CCRF-CEM leukemia -66.3% | MOLT-4 leukemia -64% | SR leukemia -70.2% | OVCAR-8 ovarian -81.7% | OVCAR-5 ovarian -74.4% | OVCAR-4 ovarian -88.9% | SK-OV-3 ovarian -90.2% | IGROV1 ovarian -79% | OVCAR-3 ovarian -91.9% | HS 578T breast -83.5% | NCI/ADR-RES ovarian -60.8% | T-47D breast -57.8%

S=C1SCC(c2ccccc2)S1 (configuration not stated)
inactive: SN12C renal 101% | UO-31 renal 104% | TK-10 renal 107% | ACHN renal 101% | CAKI-1 renal 97.1% | A498 renal 102% | CCRF-CEM leukemia 101% | MOLT-4 leukemia 107% | SR leukemia 103% | RPMI-8226 leukemia 102% | OVCAR-8 ovarian 103% | OVCAR-5 ovarian 106% | OVCAR-4 ovarian 93.8% | SK-OV-3 ovarian 104% | IGROV1 ovarian 114% | OVCAR-3 ovarian 121% | HS 578T breast 143% | NCI/ADR-RES ovarian 112% | T-47D breast 99.6%

CC1(C)OC2=C(CC1Br)C(=O)C(=O)c1ccccc12 (configuration not stated)
active: EKVX NSCLC -40.1% | SN12C renal -75.4% | TK-10 renal -22.6% | ACHN renal -91.7% | CAKI-1 renal -62.2% | CCRF-CEM leukemia -23.1% | MOLT-4 leukemia -25.6% | RPMI-8226 leukemia -28.1% | OVCAR-8 ovarian -46.4% | OVCAR-5 ovarian -80.5% | OVCAR-4 ovarian -99.4% | IGROV1 ovarian -80.2% | OVCAR-3 ovarian -96.5% | HS 578T breast 8.65% | NCI/ADR-RES ovarian -44.7% | T-47D breast -45.4%
inactive: A498 renal 101% | SR leukemia 15.9% | SK-OV-3 ovarian 77.8%

Clc1nc(Cl)c2c(ncn2C/C=C\Cn2cnc3c(Cl)nc(Cl)nc32)n1
active: EKVX NSCLC -79.8% | SN12C renal -5.17% | TK-10 renal -97.2% | ACHN renal -100% | CAKI-1 renal -100% | CCRF-CEM leukemia -81% | MOLT-4 leukemia -59.4% | SR leukemia -66.3% | OVCAR-8 ovarian -83% | OVCAR-5 ovarian -76.7% | OVCAR-4 ovarian -69% | IGROV1 ovarian -83.7% | OVCAR-3 ovarian -98.9% | HS 578T breast -53% | T-47D breast -47%
inactive: SK-OV-3 ovarian 34.5% | NCI/ADR-RES ovarian 11%

Cc1nc2c(c(=O)[nH]1)OCN(Cc1ccccc1)C2
inactive: SN12C renal 104% | UO-31 renal 79.3% | TK-10 renal 119% | ACHN renal 104% | CAKI-1 renal 103% | A498 renal 75.5% | CCRF-CEM leukemia 90.5% | MOLT-4 leukemia 95.9% | SR leukemia 93.6% | RPMI-8226 leukemia 101% | OVCAR-8 ovarian 99.1% | OVCAR-5 ovarian 109% | OVCAR-4 ovarian 96.1% | SK-OV-3 ovarian 93.7% | IGROV1 ovarian 100% | OVCAR-3 ovarian 103% | HS 578T breast 109% | NCI/ADR-RES ovarian 107% | T-47D breast 97.8%

O=C(Nc1ccc(CN2CCc3nc4cc(O)c(O)cc4cc32)cc1)c1ccc(Cl)c(Cl)c1
inactive: SN12C renal 97.4% | UO-31 renal 88.9% | TK-10 renal 122% | ACHN renal 98.2% | CAKI-1 renal 96.4% | A498 renal 103% | CCRF-CEM leukemia 78% | MOLT-4 leukemia 106% | SR leukemia 94.5% | RPMI-8226 leukemia 103% | OVCAR-8 ovarian 106% | OVCAR-5 ovarian 106% | OVCAR-4 ovarian 117% | SK-OV-3 ovarian 106% | IGROV1 ovarian 102% | OVCAR-3 ovarian 104% | HS 578T breast 102% | NCI/ADR-RES ovarian 106%

CCOC(=O)c1ccoc1
inactive: SN12C renal 103% | UO-31 renal 95.4% | TK-10 renal 109% | ACHN renal 96.5% | CAKI-1 renal 98.1% | A498 renal 73.7% | CCRF-CEM leukemia 100% | MOLT-4 leukemia 90.1% | SR leukemia 86.4% | RPMI-8226 leukemia 102% | OVCAR-8 ovarian 101% | OVCAR-5 ovarian 90.7% | OVCAR-4 ovarian 104% | SK-OV-3 ovarian 93.3% | IGROV1 ovarian 101% | OVCAR-3 ovarian 101% | HS 578T breast 100% | NCI/ADR-RES ovarian 108% | T-47D breast 94.3%
